Measurements published in PubChem BioAssay AID488857 (Sanford-Burnham Center for Chemical Genomics, 2010).
Screen size: about 1,400 compounds; about 560 (40%) were called active. So high a share suggests a set chosen from earlier hits. The list shows a part of the results. Unmarked numbers belong to inactive results.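 The calls were made as follows: active = mean inhibition over duplicate tests at 10 µM above 50%; inactive = the rest.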

Test: ASC/caspase-1 reporter retest in S. cerevisiae at one dose, specificity check for NALP1 project (AID 488857)
Details: S. cerevisiae ASC/Caspase-1, beta-galactosidase luminescence, 24 h; at 10 µM; active compounds read high

| SMILES | inhibition |
| --- | --- |
| CC1CCCC/C1=N\Nc1ccc(S(N)(=O)=O)cc1[N+](=O)[O-] (stereo not given) | 25.7% |
| O=C(NCc1cccnc1)C1CCN(S(=O)(=O)c2cccnc2)CC1 | 42.8% |
| COC(=O)c1ccc(NC(=O)C(=O)N2CCCC2)cc1 | 52.5% (active) |
| CCCN(Cc1nc(-c2ccc(Cl)cc2)no1)CC1CCCO1 (stereo not given) | 54.2% (active) |
| COc1ccc(NC(=O)CC2Sc3ncnn3C2=O)cc1 (stereo not given) | 75.8% (active) |
| COc1ccc(-c2nc(N)n(S(=O)(=O)c3ccc(C)cc3)n2)cc1 | 63.5% (active) |
| Cc1cc(SC#N)cc(C)c1NC(=O)CCl | 25.8% |
| COc1cc(N2C(=O)CSC2=S)cc(OC)c1OC | 81.3% (active) |
| Cn1c(=O)c([N+](=O)[O-])c(-n2cnc3ccccc32)c2ccccc21 | 14.3% |
| Cc1sc(-c2ccncc2)nc1OC(=O)c1ccccc1 | 36.9% |
| Cc1nc2ccc(NC(=O)c3cc([N+](=O)[O-])cc([N+](=O)[O-])c3Cl)cc2s1 | 42.2% |
| CC1CCCC(NC(=O)C2CCN(S(=O)(=O)N3CCCCC3)CC2)C1C (stereo not given) | 36.5% |
| Cc1nc(N)sc1N=Nc1ccc(Br)cc1 | 68.5% (active) |
| CC1=C(C)/C(=N\OS(=O)(=O)c2ccc(C)cc2)C=CC1=O | 92.7% (active) |
| N/C(Cc1ccc(Cl)cc1)=N\OC(=O)C1CCCCC1 | 47.5% |
| Cn1ncc(S(=O)(=O)Cc2ccccc2)c(Cl)c1=O | 39.1% |
| O=C(Nc1cccc(O)c1)c1cc(-c2ccco2)on1 | 79.8% (active) |
| CC1CCCCN1C(=S)NCCc1ccccc1 (stereo not given) | 59.1% (active) |
| CCN(CC)S(=O)(=O)c1ccc2oc(C(=O)NC3CCCc4ccccc43)c(C)c2c1 (stereo not given) | 23.3% |
| COc1cccc(-c2nn(C)c3sc(C(=O)N4CCOCC4)cc23)c1 | 51.4% (active) |
| Cc1ccc(Sc2nnc(Cc3ccccc3)c3ccccc23)cc1 | 48.1% |
| OC(CNCCc1ccc(C(F)(F)F)cc1)COc1cccc2ccccc12 (stereo not given) | 59.9% (active) |
| Cc1cc(C)c(S(=O)(=O)Nc2cc(SCC(=O)O)c(O)c3ccccc23)cc1C | 17.9% |
| CCOC(=O)c1ccc(NC(=O)CSc2nnc(CNc3ccc(C)cc3)n2C)cc1 | 31.4% |
| Cc1cccc(/C(N)=N/OC(=O)c2ccc(Cl)cc2Cl)c1 | 32.9% |

| SMILES | inhibition |
| --- | --- |
| Cc1cc(N/N=C/c2ccccc2Cl)nc(NCc2ccccc2)n1 | 52.2% (active) |
| O=C(C[n+]1ccc(C(=O)N/N=C/c2ccc(OCc3ccccc3)cc2)cc1)c1ccccc1 | 54.6% (active) |
| O=C(/C=C/c1ccccc1)N1CCC(c2ccccc2)C1 (stereo not given) | 62.6% (active) |
| Cc1cc(C)c(S(=O)(=O)Nc2ccc(OCC(=O)O)cc2)c(C)c1 | 29.1% |
| CC(C)C(C(=O)O)N1C(=O)/C(=C/c2cccn2C)SC1=S (stereo not given) | 56.4% (active) |
| O=C(NCC1CCCO1)C(c1cccs1)N(Cc1cccs1)C(=O)Cn1nnc(-c2cccs2)n1 (stereo not given) | 39.1% |
| CCCCCCCCCCCCCCCC[n+]1ccc(/C=N/O)cc1 | 85.1% (active) |
| CCCCCCOc1ccc(-c2ccc(C#N)cn2)cc1 | 37.6% |
| c1cc2c3c(cccc3c1)NC1(CCCCCC1)N2 | 19.9% |
| CC1=CC2=NC(=O)/C(=C\c3cccn3CCOc3cccc(C)c3)C(=N)N2O1 | 85.1% (active) |
| COc1cc(/C=C/C(=O)Nc2ccc(C)cc2)cc(OC)c1OC | 46.8% |
| Clc1ccc2c(N/N=C/c3ccccc3Br)ccnc2c1 | 31.4% |
| COC(=O)c1sccc1N/N=C(\C)c1ccc(F)c(Cl)c1 | 36% |
| CCOC(=O)C(=O)C1=C(N2CCOCC2)/C(=C\c2ccc(F)cc2)CC1 | 36.2% |
| CN(C)c1ccc(N=C/C=C2/N(C)c3ccccc3C2(C)C)cc1 | 56.5% (active) |
| c1ccc2cc(CSCc3nc4ccccc4[nH]3)ccc2c1 | 71.4% (active) |
| Cc1ccc2cc(CN(Cc3ccco3)C(=O)NC3CCCCC3)c(=O)[nH]c2c1C | 42.8% |
| COc1ccc(NCc2ccc([N+](=O)[O-])s2)c(OC)c1 | 49% |
| CCCCC(=O)Nc1ccc(C(=O)NNC(=S)NC(=O)c2ccco2)cc1 | 30.9% |
| Cc1cccc(C)c1OCC(=O)Nn1c(=O)[nH]c2ccccc2c1=O | 34.9% |
| COc1ccccc1NC(=O)c1ccc(C)s1 | 50.4% (active) |
| COc1cccc(CN(C)CC(=O)Nc2cccc(S(N)(=O)=O)c2)c1OC | 32.5% |
| CCCN1CCN(CCCNC(=O)CCNC(=O)Cn2ccc3ccccc3c2=O)CC1 | 35.4% |
| COc1ccc(NC(=O)c2ccc(C)cc2)c(OC)c1 | 36.7% |
| COC(=O)c1ccc(Oc2ccc(S(=O)(=O)N3CCCCC3)cc2N)cc1 | 97.8% (active) |

| SMILES | inhibition |
| --- | --- |
| Oc1ccc2ccccc2c1CN1CCN(c2ccccc2)CC1 | 45.1% |
| O=C(/C=C\Nc1cccc(F)c1)c1cccs1 | 47.2% |
| CC1=C(C(=O)Nc2ccc(Cl)cc2)C(c2ccco2)NC(=O)N1 (stereo not given) | 15.8% |
| CS(=O)(=O)N(CC(=O)Nc1ccccc1Sc1ccccc1)C1CCCCC1 | 19.4% |
| O=[N+]([O-])c1ccc(N2CCN(C(=S)Nc3ccccc3)CC2)cc1 | 35.5% |
| COc1cc(-c2nc(C(F)(F)F)c(OC)o2)cc(OC)c1OC | 44.9% |
| CCn1nc(C)cc1Nc1ccccc1 | 32.9% |
| Cc1ccc(/C(N)=N/OC(=O)c2ccc3c(c2)OCO3)cc1 | 86.8% (active) |
| CCc1cccc2c(C(=O)CSc3nncn3-c3ccc(OC)cc3)c[nH]c12 | 38.1% |
| COc1ccc(C(=O)NC(=S)Nc2ccccc2N2CCCCC2)cc1[N+](=O)[O-] | 68% (active) |
| Cc1ccc2nc(-c3ccc(NC(=O)CN(c4ccccc4C)S(C)(=O)=O)cc3)sc2c1 | 44.1% |
| O=C(NC(Cc1c[nH]c2ccccc12)C(=O)O)/C(=C\c1ccc2c(c1)OCO2)NC(=O)c1ccccc1 (stereo not given) | 28.8% |
| O=C(NC(N1CCOCC1)C(Cl)(Cl)Cl)c1ccc(Br)cc1 (stereo not given) | -14.2% |
| O=C(O)[C@@H](c1ccccc1)N1Cc2ccccc2C1=O | 22.6% |
| Cc1ccc(C)c(NC(=O)c2ccc(OC(=O)c3ccco3)cc2)c1 | 35.5% |
| CC1=NN(c2ccc(C)cc2C)C(=O)C1C(c1cccc(O)c1)C1C(=O)N(c2ccc(C)cc2C)N=C1C (stereo not given) | 43.8% |
| COc1ccccc1OCCCCN1CCN(c2ccccc2OC)CC1 | 21.9% |
| CCc1cccc2c(C(=O)COC(=O)c3ccc([N+](=O)[O-])s3)c[nH]c12 | 95.7% (active) |
| Cc1cccc(NC2=C(Cl)C(=O)OC2NC(=O)c2ccccc2)c1 (stereo not given) | 23.1% |
| CCN1/C(=C/c2ccc3ccc(C)cc3[n+]2CC)Sc2ccccc21 | 84.9% (active) |
| C#CCOc1c(Br)cc(/C=N/O)cc1OCC | 17.9% |
| Cc1cc(C(=O)COC(=O)c2ccc[nH]c2=O)c(C)n1-c1ccccc1 | 57.5% (active) |
| Cc1ccc2c(Cl)c(C)c(N3CCCCC3)nc2n1 | 74.8% (active) |
| CCn1nccc1C(=O)Nc1ccc(Cl)cn1 | 34.9% |
| Cc1ccc(NC(=O)Cn2cccc2)c(C)c1 | 28.5% |

| SMILES | inhibition |
| --- | --- |
| O=C(COc1ccccc1Cl)NCCC1=CCCCC1 | 48.4% |
| O=S(=O)(Nc1cc(Sc2cccc3cccnc23)c(O)c2ccccc12)c1ccc(F)cc1 | 90.7% (active) |
| COc1ccc(CCNC(=O)CN2CCC(C)CC2)cc1OC | 28.1% |
| CCN1/C(=C\c2ccc3ccccc3[n+]2CC)Sc2cc(C)ccc21 | 100% (active) |
| O=[N+]([O-])/C=C/c1ccc2c(ccn2Cc2ccccc2)c1 | 98.8% (active) |
| Cc1cc(C)n(C(C[N+](=O)[O-])c2ccc(Cl)cc2)n1 (stereo not given) | 99.2% (active) |
| CCCCOc1ccc(C(=O)CCN2CCCCC2)cc1 | 32.5% |
| CN(C#N)c1nc(Cl)nc(Nc2cccc(Cl)c2)n1 | 28.1% |
| CC(=O)OCC(=O)[C@H]1CC[C@H]2[C@@H]3CC=C4C[C@@H](O)CC[C@]4(C)[C@H]3CC[C@]12C | 32.5% |
| CS(=O)(=O)N(Cc1ccccc1)c1ccc(C(=O)Nc2cccnc2)cc1 | 36% |
| O=C(/C=C/c1ccc2c(c1)OCCCO2)c1ccccc1O | 61.2% (active) |
| CCOC(=O)c1ccccc1NC(=O)COc1cc(=O)n(CC)c2ccccc12 | 33.4% |
| CCOC(=O)c1c(/N=C/c2cc(OC)cc([N+](=O)[O-])c2O)sc(C)c1C | 65.7% (active) |
| O=C1c2ccccc2C(=O)c2cc(NC(=O)C3CC3)ccc21 | 51.6% (active) |
| O=C(c1ccc(S(=O)(=O)c2ccccc2)cc1)N1CCCCCC1 | 31.9% |
| Clc1ccc(Nc2ccc(NCc3ccccc3)nn2)cc1 | 85.7% (active) |
| CCC(C(=O)OC)n1cnc2scc(-c3ccc(C)c(C)c3)c2c1=O (stereo not given) | 98.5% (active) |
| Nc1[nH]c(=O)ncc1F | 81.2% (active) |
| Cc1nc2cc(-c3ccc(Cl)cc3)nn2c(C)c1CCC(=O)NC(C)c1ccc2c(c1)OCCO2 (stereo not given) | 49% |
| CC(/C=N/NC(=O)c1c(Br)cnn1C)=C\c1ccccc1 | 56.6% (active) |
| N=c1ccn(Cc2ccc(Cl)cc2Cl)cc1 | 38% |
| CCc1ccc(OCCNC(=O)OCc2ccccc2)cc1 | 57.6% (active) |
| c1ccc(CCNc2nc(-c3cccnc3)cs2)cc1 | 45% |
| O=C(COC(=O)Cc1c(F)cccc1Cl)NCCC1=CCCCC1 | 61.6% (active) |
| COc1cccc(N2CCN(C3CCCC(C)C3)CC2)c1 (stereo not given) | 38% |
